Measurements from PubChem BioAssay AID488841 (Sanford-Burnham Center for Chemical Genomics, 2010).
Hit rate of the full screen: of about 1,400 compounds, about 380 (27%) were called active. The list shows a part of the results. Values without a mark were called inactive.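 Rule for the calls: active = mean inhibition above 50% across duplicate retests at 10 µM; inactive = the rest.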

Assay: yeast NALP1 reporter signal suppression – S. cerevisiae, luminescence, single concentration, NALP1 inhibitor project, confirmation (AID 488841);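 note: plate controls were DMSO in galactose medium for no effect and cells in plain SD medium for full effect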
Conditions: S. cerevisiae NALP1/ASC/Caspase-1 reporter, beta-gal luminescence; at 10 µM; hits give high values
In the case of COc1cc(C)ccc1OCCOCCOc1ccc([N+](=O)[O-])cc1, the inhibition is reported as 53.3% (active).
In the case of Cc1c(Cl)sn(-c2ccc(Cl)cc2)c1=O, the inhibition is reported as 73.5% (active).
For CN(C)S(=O)(=O)c1cccc2c1C(=O)c1ccccc1C2=O, the inhibition was 39.2%.
In the case of CCCOc1ccc(C(=O)NC(C)C(=O)O)cc1 (stereo not given), the inhibition is reported as 29.1%.
In the case of O=C(Nc1ccc(Br)c(Cl)c1)C1CC1, the inhibition is reported as 56.2% (active).
In the case of Cc1onc(-c2ccccc2Cl)c1C(=O)N1C=CC(C(F)(F)F)=NCC1, the inhibition is reported as 65.7% (active).
Compound Cc1ccc(NC(=O)/C=C\C(=O)NCC(=O)O)cc1C has an inhibition of 30.8%.
For Cc1ccc(-n2c(Cl)c(Cl)nc(Cl)c2=O)cc1, the inhibition was 100% (active).
Compound O=C(O)C1(c2ccccc2)CCN(S(=O)(=O)c2ccc(Br)cc2)CC1 has an inhibition of 32.4%.
In the case of Cc1cccc(C(=O)NCc2ccc(S(N)(=O)=O)cc2)c1[N+](=O)[O-], the inhibition is reported as 36.4%.
Work on O=C(Nc1nc(-c2ccco2)c(-c2ccco2)s1)C1CCC1 yielded an inhibition of 39%.
For CSc1ccc(/C=C/C(=O)c2ccc(NC(C)=O)cc2)cc1, the inhibition was 51% (active).
Compound COc1ccccc1C(=O)Nc1nc2nc(-c3ccccc3)cc(=O)n2[nH]1 has an inhibition of 22.9%.
O=c1oc2ccccc2nc1/C=C(O)/C=C/c1ccc(F)cc1 showed an inhibition of 33.8%.
In the case of c1ccc(-c2ccc(-c3cn4c(n3)CCC4)cc2)cc1, the inhibition is reported as 85.2% (active).
In the case of COC(=O)c1cccc(NC(=O)/C=C/c2ccc3c(c2)OCO3)c1, the inhibition is reported as 60.6% (active).
CCCCN(Cc1ccccc1)C(=O)C1CCN(Cc2sccc2C)CC1 gave an inhibition of 40.8%.
With O=[N+]([O-])/C=C/c1ccc2c(ccn2Cc2ccccc2)c1 the inhibition was 99.9% (active).
With CC[n+]1c(/C=C/c2ccc(N(C)C)cc2)ccc2ccccc21 the inhibition was 85.5% (active).
Compound Clc1ccc2c(N/N=C/c3cccc(Br)c3)ccnc2c1 has an inhibition of 42.9%.
In the case of Cc1ccc(NC(=O)N2CCc3ccccc3C2)cc1, the inhibition is reported as 64.8% (active).
Compound Cc1cc(N/N=C/c2ccccc2Cl)nc(NCc2ccccc2)n1 has an inhibition of 43.6%.
With Cc1ccc(C(=O)NCCCNc2ccc(C(F)(F)F)cc2[N+](=O)[O-])cc1 the inhibition was 31.8%.
In the case of O=C(Nc1nc(-c2ccncc2)cs1)c1ccc(S(=O)(=O)N2CCOCC2)cc1, the inhibition is reported as 28.9%.
Work on COc1cc(S(=O)(=O)NCc2cccnc2)ccc1F yielded an inhibition of 27.6%.
For CN(C)CCCN(C(=O)CCOc1ccccc1)c1nc2c(F)cccc2s1, the inhibition was 64.8% (active).
With COCC(=O)n1nc(-c2ccc(Cl)cc2)nc1NCc1ccc(F)cc1 the inhibition was 49.8%.
CCN(CCO)Cc1csc2ccc(Br)cc12 gave an inhibition of 41%.
With Cc1nc(/N=C(\N)NC(=O)N2c3ccccc3Sc3ccccc32)nc2ccccc12 the inhibition was 44.3%.
With CC1CCCN(c2nc(NCc3ccco3)nc(N)c2[N+](=O)[O-])C1 (stereo not given) the inhibition was 55.1% (active).
In the case of Cc1ccc2nc(NC(=O)c3ccc4ncsc4c3)sc2c1, the inhibition is reported as 30.2%.
CCOC(=O)C1=Nc2ccccc2C1=[N+]=[N-] showed an inhibition of 37.8%.
With Cc1ccccc1N=C/C=C1\N(C)c2ccccc2C1(C)C the inhibition was 31.9%.
Work on CC[N+]1(CC)CC2=Cc3c(ccc4ccccc34)CC2C1 (stereo not given) yielded an inhibition of 14.5%.
In the case of O=C(Nc1ccon1)c1cc2ccccc2oc1=O, the inhibition is reported as 31.5%.
Cc1cs/c(=N\N=C\c2ccccc2)n1Cc1ccco1 showed an inhibition of 32.1%.
In the case of CN1CCN(C2=C(Cl)C(=O)C(c3cnc(N4CCCCC4)s3)=C(Cl)C2=O)CC1, the inhibition is reported as 29.9%.
Clc1ccc2oc3c(Cl)ncnc3c2c1 gave an inhibition of 23.1%.
Compound CCCNCC1COc2ccccc2O1 (stereo not given) has an inhibition of 31.2%.
For COC(=O)c1ccccc1SC1CC(=O)N(c2cccc(C)c2)C1=O (stereo not given), the inhibition was 34%.
For Cc1ccc(Nc2nc(N)c([N+](=O)[O-])c(NCc3ccco3)n2)cc1C, the inhibition was 60.3% (active).
C/C(=N/NC(=O)c1nnn(-c2nonc2N)c1COc1ccccc1)c1ccc(O)cc1 gave an inhibition of 22.6%.
Cc1ccc(S(=O)(=O)NCC(=O)N(CC(=O)NC(C)(C)C)Cc2cccs2)cc1 showed an inhibition of 31.3%.
With CC1=C(OC(=O)c2ccc(Br)cc2)C(C)(C)C(c2ccccc2)OC1=O (stereo not given) the inhibition was 24.7%.
Work on COc1ccc2cnn(-c3ccc(C)cc3)c(=O)c2c1OC yielded an inhibition of 36.9%.
Compound Cc1ccccc1OCC(=O)Nc1sc2c(c1C#N)CCC2 has an inhibition of 16.7%.
Compound COC(=O)/C(=N/Nc1ccc(C)cc1)N1CCCc2ccccc21 has an inhibition of 32%.
For C/C(=N/N=C1\SCC(=O)N1c1ccccc1)c1ccc(C)cc1, the inhibition was 28.1%.
In the case of Cc1ccc(OCCCCN(C)Cc2ccccc2)c(Br)c1, the inhibition is reported as 61.5% (active).
Compound Clc1ccc(OCCCNCc2ccccc2)c2ccccc12 has an inhibition of 49.3%.
Work on CCCCCCC(=O)N(O)C1CC(=O)N(Cc2ccccc2)C1=O (stereo not given) yielded an inhibition of 15.2%.
Compound CCc1cccc2c(C(=O)CSc3nncn3-c3ccc(OC)cc3)c[nH]c12 has an inhibition of 25.8%.
For CCN(CC)c1ccc(/C=C2/SC(=O)N(C(C)C)C2=O)o1, the inhibition was 65.5% (active).
Work on Cc1nc(-c2ccccc2)sc1C(=O)CSc1ccccc1 yielded an inhibition of 42%.
With CC1(C)COC(/C=C/c2ccc([N+](=O)[O-])cc2)=N1 the inhibition was 74.7% (active).
Compound CCc1cccc2c(C(=O)COC(=O)c3ccccc3)c[nH]c12 has an inhibition of 40%.
Work on COC(=O)COc1ccc(S(=O)(=O)NCCC2=CCCCC2)cc1Cl yielded an inhibition of 28.2%.
With CCOc1ccccc1C(=O)OCC(=O)Nc1ccc(N2CCCCC2)cc1 the inhibition was 36.1%.
Cc1c(-c2ccccc2)[n+](=O)c2c(n1[O-])CCC2 showed an inhibition of 22.1%.
For C=CCSc1nsc(NC(=O)Nc2ccc(F)cc2)n1, the inhibition was 97.7% (active).
In the case of COC(=O)Nc1sc2nc(C)cc(C)c2c1-n1cccc1, the inhibition is reported as 54% (active).
Cc1cccc(N=C2NC(=O)/C(=C\c3cccs3)S2)c1 showed an inhibition of 44%.
For CCOC(=O)c1nnc(-c2ccc(C)cc2)nc1Sc1ccc(Cl)cc1, the inhibition was 10.3%.
Work on COc1ccc(/C=N\NC(=O)c2cc(OCC(F)(F)F)ccc2OCC(F)(F)F)cc1 yielded an inhibition of 25.5%.
With CC1CCN(Cc2ccc(-c3nn[nH]n3)cc2)CC1 the inhibition was 21.2%.
